This is a sample that favours compounds with a hit; in the whole collection about 19% have one here.
HT1080NT lethal: kills 2HG-producing HT-1080-NT fibrosarcoma cells. HT-1080-NT fibrosarcoma viability, CellTiter-Glo ATP luminescence, 48 h. Potency, µM (series often up to 46.1 µM), for the others: top-dose activity, negative = less viability, usual class: cytotoxic. hit rate 1.6% among 360,000. AID 686970;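 note: NT is the 2HG producing partner of a matched IDH1 knockdown line; potency is the fitted concentration of half-maximal effect; 0% = DMSO-treated cells and -100% = media-only wells without cells; nearly all actives have a fitted effect of over 55% in size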
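Fibrosarcoma NT cells, 750 per well in 5% FBS RPMI, were exposed to compound for 48 hours. Viability: CellTiter-Glo luminescence.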
DT40 TDP1 no CPT: qHTS for Inhibitors of human tyrosyl-DNA phosphodiesterase 1 (TDP1): qHTS in cells in absence of CPT | Potency, µM (highest dose often 46.2 µM), without a hit: at the top dose activity change, negative = growth inhibition, hits mostly inhibitors | hit rate 15% among 420,000 | AID 686978, 2013 | DT40 Tdp1-/- hTDP1 cells, no CPT, ATP luminescence, 48 h; note: potency is the fitted concentration of half-maximal effect; nearly all actives have a fitted effect of over 55% in size
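Cells were dispensed at 400 per well, compounds added by pin tool, plates incubated ≥48 hr at 37 °C, then CellTiter-Glo added for 30 min at room temperature before luminescence reading. Line: DT40 Tdp1-/- complemented with hTDP1; camptothecin omitted.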
IL-1B inflam inh: inhibitors of inflammasome signaling (IL-1 beta secretion). THP-1 LPS/ATP IL-1B secretion, AlphaLISA, 16 h; hits give low values. activity change, % at 57.5 µM. hit rate 4.7% among 360,000; in the data active = activity change below about -50%; inconclusive = mostly about -30% to -49%
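Secreted IL-1B measured by AlphaLISA bead assay after 16 h compound exposure of THP-1 cells; compounds (final up to 57.5 uM) added 1 h before LPS (250 ng/mL) and ATP (1.25 mM) stimulation; lower signal means less secretion.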
HT1080 IDH1KD tx: kills HT-1080 cells with IDH1 knockdown; Potency, µM (titrated, usually from 46.1 µM), for the others: at the highest dose activity, negative = toxicity, usual class: cytotoxic; HT-1080 IDH1 knockdown viability, ATP luminescence, 48 h; hit rate 2% among 360,000;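 note: potency is the fitted concentration of half-maximal effect; 0% = DMSO wells and -100% = cell-free medium wells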
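HT-1080-IDH1KD cells (IDH1 knocked down), 750/well in RPMI with 5% FBS, treated with compound 48 h at 37 degrees C. Viability by CellTiter-Glo luminescence, normalised to DMSO and no-cell wells; concentration-response curves classed.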
TDP1 cell CPT: DT40-hTDP1 cell growth loss with CPT; chicken DT40 Tdp1-/-;hTDP1 cells + 20 nM CPT, ATP luminescence, 48 h; Potency, µM (top dose mostly 46.2 µM), for inactives: at the top dose activity change, negative = growth inhibition, most hits filed as inhibitors; hit rate 12% among 420,000; note: potency is the fitted concentration of half-maximal effect; nearly all actives have a fitted effect of over 55% in size
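Cell growth measured by CellTiter-Glo luminescence after a minimum 48 h, 37 C compound exposure with 20 nM CPT in Tdp1-knockout DT40 cells stably expressing hTDP1, seeded 400/well; qHTS titration format.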
Active calls of the source: *. Unless noted, calls come from the whole dose curve; as a rule, active = well fitted curve in the direction sought with a large enough effect; inconclusive = small, poorly fitted or top-dose-only effect, or another doubt; inactive = no such curve, though single readings can be large; an effect the other way counts as inactive or inconclusive. Unless noted, % is set by controls: 0 for no effect and ±100 for the full control effect.

What do the screens show for `COc1ccc(CN2C(=O)C(NC(=O)c3ccc(C)cc3)(C(F)(F)F)N=C2c2ccccc2)cc1` (configuration not stated)?
DT40 TDP1 no CPT: 23µM*; TDP1 cell CPT: 23µM*

How did Fc1ccc(-c2nc3ccc(Cl)cn3c2Cc2ccccc2)cc1 do in these assays?
HT1080NT lethal: -3%; DT40 TDP1 no CPT: inconclusive; IL-1B inflam inh: 19; HT1080 IDH1KD tx: 2%; TDP1 cell CPT: inconclusive

Results for CNc1ccc(/C=C/c2ccnc3ccccc23)cc1 ?
DT40 TDP1 no CPT: 16µM*; TDP1 cell CPT: 11µM*

What do the screens show for `c1ccc(CSc2ncnc3c2cnn3-c2ccccc2)cc1`?
HT1080NT lethal: 20%; DT40 TDP1 no CPT: 0%; IL-1B inflam inh: -4; HT1080 IDH1KD tx: 24%; TDP1 cell CPT: 2%

How did CCOC(=O)CSc1nc(N)c(C(=O)Nc2ccc(N(C)C)cc2)s1 do in these assays?
HT1080NT lethal: -4%; DT40 TDP1 no CPT: inconclusive; IL-1B inflam inh: inconclusive; HT1080 IDH1KD tx: inconclusive; TDP1 cell CPT: inconclusive

How did O=c1cc(Nc2ccc3c(c2)OCO3)[nH]c(=O)n1-c1ccc(Br)cc1 do in these assays?
HT1080NT lethal: inconclusive; DT40 TDP1 no CPT: 23µM*; IL-1B inflam inh: 20; HT1080 IDH1KD tx: 35µM*; TDP1 cell CPT: inconclusive

What do the screens show for `CCc1ccc(CNC(=O)CCCN2C(=O)CCn3nc(-c4cccn4C)cc32)cc1`?
DT40 TDP1 no CPT: -18%; TDP1 cell CPT: inconclusive

Results for Cc1ccc(NC(=O)CC(NCC2CCCO2)C(=O)O)cc1C (configuration not stated) ?
HT1080NT lethal: 8%; DT40 TDP1 no CPT: 14%; IL-1B inflam inh: 19; HT1080 IDH1KD tx: 9%; TDP1 cell CPT: 10%

How did COc1ccc(-c2nc3c(=O)n(C)c(=O)nc-3n(C)n2)cc1 do in these assays?
DT40 TDP1 no CPT: 0.45µM*; TDP1 cell CPT: 0.089µM*

How did NCCCCC(N)c1cn([C@@H](CCC(=O)O)C(=O)N2CCNCC2)nn1 (some centres not stated) do in these assays?
HT1080NT lethal: 21%; DT40 TDP1 no CPT: -10%; IL-1B inflam inh: 10; HT1080 IDH1KD tx: 10%; TDP1 cell CPT: -9%

What do the screens show for `Cc1cc(C)n(CCc2nc(-c3cc4ccccc4o3)cs2)n1`?
HT1080NT lethal: 2%; DT40 TDP1 no CPT: 18µM*; IL-1B inflam inh: -10; HT1080 IDH1KD tx: 6%; TDP1 cell CPT: 18µM*

Results for Cc1ccc(N2CCN(C(=O)C3CCN(c4ncnc5c4nc4n5CCCCC4)CC3)CC2)c(C)c1 ?
DT40 TDP1 no CPT: inconclusive; TDP1 cell CPT: 21µM*

Results for Cn1c(=O)c2cc(NC(=O)CCc3ccc(O)cc3)ccc2n1Cc1cccc(C(F)(F)F)c1 ?
HT1080NT lethal: inconclusive; DT40 TDP1 no CPT: 21µM*; IL-1B inflam inh: 0; HT1080 IDH1KD tx: inconclusive; TDP1 cell CPT: inconclusive

What do the screens show for `C=CCn1cnc2c(c1=O)c1nc3ccccc3nc1n2/N=C/c1cc(OC)c(OC)c(OC)c1`?
HT1080NT lethal: inconclusive; DT40 TDP1 no CPT: 3.3µM*; IL-1B inflam inh: -5; HT1080 IDH1KD tx: inconclusive; TDP1 cell CPT: 4.1µM*

What do the screens show for `CC(C)c1ccccc1NC(=O)Nc1nc(C(N)Cc2ccc(C(F)(F)F)cc2)cs1` (configuration not stated)?
HT1080NT lethal: 5.8µM*; DT40 TDP1 no CPT: 23µM*; IL-1B inflam inh: -18; HT1080 IDH1KD tx: inconclusive; TDP1 cell CPT: 13µM*

High-throughput results from PubChem.
